KKLEB cytotox: reduces viability of KKLEB cystic fibrosis airway cells | KKLEB CF airway cells viability, ATPlite luminescence, overnight; hits give low values; cells stimulated with P. aeruginosa culture filtrate | activity change (cytotoxicity), % at 5 µM | hit rate 0.36% among 360,000 | AID 602141;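 active = corrected activity change at or below -50% at 5 µM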
Peg3 prom inh: Peg3 promoter activity inhibition; hit rate 1.7% among 360,000; HeLa PEG-Prom luciferase reporter, luminescence, overnight; inhibition, % at 20 µM;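 active = inhibition of at least 50% at 20 µM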
Shn3 3UTR inh: reduces Shn3 3'UTR luciferase signal in osteoblasts; Clone20 osteoblast Shn3 3'UTR firefly luciferase, 24 h; hit rate 0.52% among 360,000; inhibition, % at 12.5 µM; AID 588674;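 active = mean inhibition of at least 75% with every replicate also reaching 75%; inconclusive = mean inhibition at least 75% but some replicate below; inactive = mean inhibition below 75%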
HIF-2a block: blocks HIF-2a reporter activity; 786-0 RCC cells HIF-2a reporter, luciferase luminescence, overnight; inhibition, % at 18.8 µM; hit rate 0.72% among 360,000;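 active = inhibition of the luminescence signal of 40% or more relative to plate controls, in a single-dose primary screen at 18.75 µM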
TRPM1 prom inh: inhibitors of MITF-driven TRPM1 promoter in melanoma cells. SK-MEL-5 TRPM1 promoter luciferase, 24 h. inhibition, % at 12.5 µM. hit rate 0.83% among 330,000. AID 488899;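 active = mean inhibition across replicates of 60% or more, whatever share of single replicates reaches that level; inconclusive = some that reach 60%, reason not given; inactive = mean inhibition across replicates below 60%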
CF NFkB inh: blocks PAF-induced NF-kB reporter in cystic fibrosis cells; KKLEB NF-kB-GFP reporter, GFP fluorescence overnight; inhibition, % at 5 µM; AID 588850; hit rate 0.86% among 360,000;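 active = at least 50% inhibition at 5 µM, scaled per plate between neutral and stimulator controls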;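 note: PAF is a Pseudomonas aeruginosa culture filtrate used as stimulus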
Of the large screens only hits and unclear results are named; the others gave an inactive call. Most compounds without a hit are left out; they make up all but 2.8% or so of the library.

CC(NC(=O)COc1ccc(Br)cc1)C1CCCO1 (stereo not drawn)	none
CCOc1ccc(NC(=O)CN(C)C(=O)Cn2cnc3c2c(=O)n(C)c(=O)n3C)cc1OCC	none
CC(=O)Nc1cccc(-c2csc(N)n2)c1	none
COc1ccccc1NC(=O)Cc1nnc(SCC(=O)Nc2nccs2)n1C	none
O=C1/C(=C\c2ccc(Cl)cc2)CCC1CNc1ccc(Cl)cc1 (stereo not drawn)	Peg3 prom inh 89
Cc1ccc(-c2nn3c(-c4ccccc4)nnc3o2)cc1	none (no result: TRPM1 prom inh)
Cc1cc(Nc2cccc(Cl)c2)nc(NCc2ccccc2)n1	Shn3 3UTR inh 86.9
CCc1ccc(OCC(O)CN2CCC(CN3C(=O)c4cccc5cccc(c45)C3=O)CC2)cc1 (stereo not drawn)	Peg3 prom inh 109
Cn1ncc(N=Cc2ccc([N+](=O)[O-])cc2)c1C(=O)N1CCOCC1	none
O=C(Nc1cccnc1)c1ccc([N+](=O)[O-])s1	TRPM1 prom inh 75
CNC1=C(N(C(C)=O)c2ccc(Br)cc2)C(=O)c2ccccc2C1=O	KKLEB cytotox -62, Peg3 prom inh 102, HIF-2a block 60, TRPM1 prom inh 107, CF NFkB inh 76
CN=c1scc(-c2ccc(F)cc2)n1/N=C/c1ccc(O)c(O)c1	Shn3 3UTR inh 89, TRPM1 prom inh 68
CCOC(=S)SCC(=O)Nc1nc(-c2ccc(Br)cc2)cs1	CF NFkB inh 66
C[C@H](NS(=O)(=O)c1ccc2c(c1)OCCCO2)C(=O)N1CCN(Cc2ccc(C#N)cc2)CC1	none
CCC(C)Nc1ccc(NC(C)CC)cc1 (stereo not drawn)	Peg3 prom inh 65, Shn3 3UTR inh 89, TRPM1 prom inh 97, CF NFkB inh 60
CCOC(=O)c1ccccc1NC(=O)C1CC(=O)N(C2CCCC2)C1 (stereo not drawn)	none
CC(=O)c1cccc(NC(=S)NC2CCCCCCC2)c1	none
Cc1cc(-c2ccccc2)nc2cc(C(=O)N(Cc3ccccc3)Cc3ccccc3)nn12	Peg3 prom inh 58
COc1cccc2sc(=NC(=O)CS(=O)(=O)c3ccc(F)cc3)n(C)c12	none
COc1ccc(-c2nc3ccccc3[nH]2)cc1	none
CC(SC(C)C(=O)NN=Cc1cccc(Cl)c1)C(=O)NN=Cc1cccc(Cl)c1 (stereo not drawn)	Peg3 prom inh 99
C#CCOCCOCCOCCNc1nc(N2CCOCC2)nc(N2CCN(C(=O)Cn3cc(CCCCN)nn3)CC2)n1	none
Cc1ccnc(NC(=O)c2sc3ccccc3c2Cl)c1	KKLEB cytotox -75.2
COc1ccc(NC(=O)N(C)[C@H]2C[C@H]3c4[nH]c5ccc(-c6ccc(OC)cc6)cc5c4CCN3C[C@H]2[C@H](C)O)cc1	Peg3 prom inh 97.6 (no result: TRPM1 prom inh)
COc1ccc(NC(=O)/C(C#N)=C\c2ccc(Br)o2)cc1	none
CC1CC(C)CN(C(=O)/C=C/c2ccc([N+](=O)[O-])s2)C1 (stereo not drawn)	TRPM1 prom inh 82
COc1ccc2nc(C)cc(NCc3cccc(C(F)(F)F)c3)c2c1	TRPM1 prom inh 69.0
COc1ccccc1/C=C1\CCCC2=C1Nc1nnnn1C2c1ccccc1OC (stereo not drawn)	Peg3 prom inh 101, Shn3 3UTR inh 91
O=[N+]([O-])c1ccc(Sc2ncccn2)c([N+](=O)[O-])c1	none
COc1ccc([C@@H]2[C@@H]3C(=O)N(C(C)(C)C)C(=O)[C@@H]3[C@]3(Cc4ccccc4)C(=O)N(c4ccc(Br)cc4)C(=O)N23)cc1	KKLEB cytotox -83.4, CF NFkB inh 71.1
COc1ccccc1NS(=O)(=O)c1ccc2ccccc2c1	none
Cc1cc(NC(=O)CSc2nc3c([nH]c4ccccc43)c(=O)n2-c2cccc(C(F)(F)F)c2)no1	none
O=C(O)c1cccc2c1C(=O)c1ccc(-c3ccc(Cl)c(C(F)(F)F)c3)cc1S2(=O)=O	none
O=C(c1ccncc1)N1CCN(c2cc(-c3ccccc3)nc3cc(-c4cccc(Cl)c4)nn23)CC1	none (no result: TRPM1 prom inh)
S=C(NCCCCN(Cc1ccc(Cl)cc1)c1ccc(Br)cn1)NCCCc1cnc[nH]1	Peg3 prom inh 96 (no result: TRPM1 prom inh)
Cc1nnsc1S(=O)c1ccc(Cl)cc1 (stereo not drawn)	none
COc1ccc(-c2cc3nc(-c4ccccc4)cc(N4CCN(C(=O)c5ccoc5)CC4)n3n2)cc1	Peg3 prom inh 54.7 (no result: TRPM1 prom inh)
CC(C)CC(N)c1csc(NC(=O)Nc2ccccc2Cc2ccccc2)n1 (stereo not drawn)	Peg3 prom inh 85.6 (no result: TRPM1 prom inh)
COCOCCn1cc(CN2CCS(=O)(=O)N(Cc3ccc(-c4ccc(C)cc4)cc3)C(C)C2=O)nn1 (stereo not drawn)	none (no result: TRPM1 prom inh)
O=C(N/N=C/c1ccc([N+](=O)[O-])o1)c1ccccc1-n1cccc1	TRPM1 prom inh 78
O=C(COC(=O)CCN1C(=O)/C(=C\C=C\c2ccccc2)SC1=S)Nc1ccc(Br)cc1	HIF-2a block 58, TRPM1 prom inh 64
CC(C)C(N)c1csc(NC(=O)Nc2ccc(OC(F)(F)F)cc2)n1 (stereo not drawn)	Peg3 prom inh 97 (no result: TRPM1 prom inh)
CCOC(=S)SCC(=O)Nc1nc(-c2ccccc2)cs1	none
C=CCN1C(=O)/C(=C/C=C2/N(CC)c3ccc(S(=O)(=O)N(C)C)cc3N2CC)SC1=S	none
CCOc1ccc(C(=O)c2cc([N+](=O)[O-])ccc2N2CCOCC2)cc1	CF NFkB inh 55
CC1C(=O)N(Cc2cn(CCC3OCCCO3)nn2)CCS(=O)(=O)N1Cc1ccc(-c2ccc(Cl)c(Cl)c2)cc1 (stereo not drawn)	Shn3 3UTR inh 92.0 (no result: TRPM1 prom inh)
Nc1cc(OCC(F)(F)F)cc([N+](=O)[O-])c1	none
CC(C)CN(CC(C)C)c1nn[nH]n1	none
COc1ccc(-c2cn3c4c(sc3n2)CCCC4)cc1	KKLEB cytotox -67
C=CCN(Cc1cccc(OC)c1OC)C(=O)Oc1ccccc1	none
CCn1cc(C(=O)NCc2cccc(F)c2)c(=O)c2cc(F)c(N3CCN(C(=O)c4ccco4)CC3)cc21	Peg3 prom inh 55
COc1cccc2sc(=NC(=O)CS(=O)(=O)c3ccc(Cl)cc3)n(C)c12	Shn3 3UTR inh 88
Cc1ccc2nc(-c3ccc(NC(=S)NC4CC(C)(C)NC(C)(C)C4)cc3)sc2c1	Peg3 prom inh 105
O=C(Nc1ccncc1)Nc1cccc(C(F)(F)F)c1	none
COc1ccc(OC)c(NC(=O)Cc2coc3ccc4ccccc4c23)c1	none
Cc1cc(Cl)ccc1NC(=S)NCCC(c1ccccc1)c1ccccc1	Peg3 prom inh 68
Cc1cccc(C)c1-n1nnnc1C1c2ccccc2C(=O)N1C1CC1 (stereo not drawn)	none (no result: KKLEB cytotox, Peg3 prom inh, Shn3 3UTR inh, TRPM1 prom inh, CF NFkB inh)
COc1cccc2sc3cc(C#CC4(O)CCCCC4)ccc3c(=O)c12	Peg3 prom inh 89
